Screening results: PubChem BioAssay, National Center for Advancing Translational Sciences (NCATS)
A selection: hits, their analogues and other compounds. The true share with any hit is near 7%.
GCN5L2 inh = qHTS Assay for Inhibitors of GCN5L2; GCN5L2 HAT assay, ThioGlo1 CoA-SH fluorescence; 0.21% of 390,000 active; Potency, µM (highest dose often 58.9 µM), without a hit: at the top dose activity change, negative = inhibition, usual class: inhibitors; AID 504327, 2011; Histone acetyltransferase KAT2A (Homo sapiens), Q92830; also: potency is read from the fitted curve at half-maximal effect; % is scaled to controls: 0 for no effect and ±100 for the full control effect
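qHTS, 1536-well. 20nM enzyme, pH 7.5 HEPES/EDTA/Tween-20 buffer; 15 min compound preinc., RT. Start: 75uM H3(1-25), 70uM AcCoA, 50uM ThioGlo1. Read Ex340/Em540 at t=0 (autofluorescence flag) and t=20 min.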
HP1b binding inh = HTS for Inhibitors of HP1-beta Chromodomain Interactions with Methylated Histone Tails; Chromobox protein homolog 1 (Homo sapiens), P83916; AlphaScreen HP1-beta / biotin-H3K9me3 peptide binding; Potency, µM (series often up to 114 µM), without a hit: at the highest dose activity change, negative = inhibition, hits mostly inhibitors; 0.56% of 390,000 active; AID 540317, 2011; also: potency is read from the fitted curve at half-maximal effect; nearly all actives have a fitted effect of over 70% in size
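HP1-beta protein (50 nM final) preincubated 30 min at room temperature with biotinylated H3(1-18)K9me3 peptide (50 nM) in PBS pH 7.4, 0.01% Tween-20, then compound added for 30 min. AlphaScreen streptavidin donor/nickel chelate acceptor beads (10 ug/mL final), 30 min dark, luminescence read.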
PLK1 PBD block = qHTS for Inhibitors of PLK1-PDB (polo-like kinase 1 - polo-box domain): Primary Screen. Serine/threonine-protein kinase PLK1 (Homo sapiens), P53350. Plk1 PBD binding of FITC phosphopeptide, fluorescence polarization. Potency, µM, inactives show max response, negative = inhibition, most hits filed as inhibitors. 2.8% of 360,000 active; also: potency is read from the fitted curve at half-maximal effect; series mostly up to about 57 µM; % is scaled to controls: 0 for no effect and ±100 for the full control effect; nearly all actives have a fitted effect of over 65% in size
JMJD2A Tudor inh = qHTS Assay for Inhibitors of JMJD2A-Tudor Domain; Lysine-specific demethylase 4A (Homo sapiens), O75164; Potency, µM (top dose mostly 114 µM), inactives show top-dose activity change, negative = inhibition, usual class: inhibitors; AlphaScreen JMJD2A-Tudor / H3K4me3 peptide binding; 4.4% of 390,000 active; AID 504339, 2011; also: potency is read from the fitted curve at half-maximal effect; % is scaled to controls: 0 for no effect and ±100 for the full control effect; nearly all actives have a fitted effect of over 50% in size
BAZ2B block = qHTS Assay for Inhibitors of BAZ2B | AlphaScreen BAZ2B-H3K14Ac peptide displacement | Potency, µM (doses to about 114 µM), for inactives: at the highest dose activity change, negative = inhibition, most hits filed as inhibitors | 4.4% of 360,000 active; also: potency is read from the fitted curve at half-maximal effect; % is scaled to controls: 0 for no effect and ±100 for the full control effect; nearly all actives have a fitted effect of over 60% in size
Target sequence (Q9UIF8 whole entry, looked up): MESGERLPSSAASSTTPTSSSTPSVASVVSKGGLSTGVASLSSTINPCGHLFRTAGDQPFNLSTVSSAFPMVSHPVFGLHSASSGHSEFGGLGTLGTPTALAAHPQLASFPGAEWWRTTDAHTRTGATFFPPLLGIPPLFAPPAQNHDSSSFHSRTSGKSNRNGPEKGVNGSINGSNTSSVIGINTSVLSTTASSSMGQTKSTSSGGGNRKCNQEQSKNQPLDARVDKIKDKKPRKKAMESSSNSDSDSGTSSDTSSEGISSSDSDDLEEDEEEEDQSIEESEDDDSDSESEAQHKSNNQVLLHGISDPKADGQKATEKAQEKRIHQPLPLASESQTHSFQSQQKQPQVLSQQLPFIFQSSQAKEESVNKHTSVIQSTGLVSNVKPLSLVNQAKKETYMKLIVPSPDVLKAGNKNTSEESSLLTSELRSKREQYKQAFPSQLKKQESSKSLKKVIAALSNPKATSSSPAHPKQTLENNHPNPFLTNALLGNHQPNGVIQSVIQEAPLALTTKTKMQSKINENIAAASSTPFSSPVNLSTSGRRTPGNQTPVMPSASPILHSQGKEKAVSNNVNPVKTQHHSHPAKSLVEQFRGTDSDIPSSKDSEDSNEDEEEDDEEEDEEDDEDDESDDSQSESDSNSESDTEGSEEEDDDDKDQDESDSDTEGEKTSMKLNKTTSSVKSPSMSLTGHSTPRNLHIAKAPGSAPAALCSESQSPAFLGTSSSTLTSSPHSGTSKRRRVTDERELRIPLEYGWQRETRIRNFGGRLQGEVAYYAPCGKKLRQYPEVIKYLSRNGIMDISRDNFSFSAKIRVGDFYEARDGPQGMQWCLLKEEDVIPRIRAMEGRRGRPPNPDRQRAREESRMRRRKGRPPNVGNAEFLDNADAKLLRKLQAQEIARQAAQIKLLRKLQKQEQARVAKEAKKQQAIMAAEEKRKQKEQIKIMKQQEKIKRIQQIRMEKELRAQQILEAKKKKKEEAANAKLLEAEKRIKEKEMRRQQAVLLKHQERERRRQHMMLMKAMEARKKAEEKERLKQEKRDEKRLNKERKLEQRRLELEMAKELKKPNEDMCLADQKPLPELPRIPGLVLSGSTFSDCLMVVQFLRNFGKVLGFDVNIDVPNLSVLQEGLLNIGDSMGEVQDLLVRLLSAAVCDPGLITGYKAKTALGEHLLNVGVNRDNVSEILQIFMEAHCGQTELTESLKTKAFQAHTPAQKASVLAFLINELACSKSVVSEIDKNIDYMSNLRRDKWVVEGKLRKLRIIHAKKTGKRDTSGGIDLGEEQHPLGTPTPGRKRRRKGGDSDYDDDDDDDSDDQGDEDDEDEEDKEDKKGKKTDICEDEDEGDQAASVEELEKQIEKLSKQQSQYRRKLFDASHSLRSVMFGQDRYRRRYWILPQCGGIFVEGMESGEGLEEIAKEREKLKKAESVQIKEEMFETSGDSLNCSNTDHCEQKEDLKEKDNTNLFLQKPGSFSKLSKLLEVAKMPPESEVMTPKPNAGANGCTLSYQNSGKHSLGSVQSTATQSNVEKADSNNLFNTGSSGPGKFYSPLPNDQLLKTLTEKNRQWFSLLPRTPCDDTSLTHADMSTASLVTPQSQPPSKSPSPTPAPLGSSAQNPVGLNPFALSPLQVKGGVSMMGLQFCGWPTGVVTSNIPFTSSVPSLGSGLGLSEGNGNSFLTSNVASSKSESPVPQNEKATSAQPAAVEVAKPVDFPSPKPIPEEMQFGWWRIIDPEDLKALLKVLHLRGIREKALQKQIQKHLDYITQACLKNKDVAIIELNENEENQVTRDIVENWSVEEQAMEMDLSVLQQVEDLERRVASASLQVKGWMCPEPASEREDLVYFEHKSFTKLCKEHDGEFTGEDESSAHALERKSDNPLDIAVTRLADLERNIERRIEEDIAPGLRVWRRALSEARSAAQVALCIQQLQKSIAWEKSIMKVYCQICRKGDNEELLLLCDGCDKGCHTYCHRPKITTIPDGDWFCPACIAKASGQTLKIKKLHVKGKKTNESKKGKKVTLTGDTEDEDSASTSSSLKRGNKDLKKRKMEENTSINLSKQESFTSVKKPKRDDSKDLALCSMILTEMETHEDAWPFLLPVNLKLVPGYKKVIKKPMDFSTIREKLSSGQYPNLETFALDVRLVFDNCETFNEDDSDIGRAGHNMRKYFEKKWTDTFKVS
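In this displacement format the biotinylated H3(5-23) peptide acetylated at Lys14 serves as ligand at 50 nM, with BAZ2B at 50 nM in PBS pH 7.4 containing 0.01% Tween-20. Donor and acceptor beads are 10 ug/mL final.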
PI5P4K alpha inh = qHTS for Inhibitors of phosphatidylinositol 5-phosphate 4-kinase (PI5P4K) | max response, % | 1.2% of 330,000 active | AID 652105, 2013 | PI5P4Kalpha enzyme, ADP-Glo luminescence, 60 min; hits give low values; active = max response of -50% or lower; inconclusive = between -30% and -50%; inactive = -30% or higher; also: value at the top dose of about 77 µM; % is scaled to controls: 0 for no effect and ±100 for the full control effect
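ADP-Glo luminescence end-point read after a 60 min room-temperature kinase reaction of PI5P4Kalpha plus substrate, initiated with ATP at 5 microM final. Buffer: 0.038 M HEPES pH 7.4, EGTA, 0.1% CHAPS, 5% DMSO.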
Numbers without * were called inactive; [ ] = dose if it differs, or a comment. Unless noted, calls follow the shape of the dose curve; as a rule, active = well fitted curve in the direction sought with a large enough effect; inconclusive = small, poorly fitted or top-dose-only effect, or another doubt; inactive = no such curve, though single readings can be large; an effect the other way counts as inactive or inconclusive.

For O=C(O)COc1ccc(/C=C/c2ccc3cccc([N+](=O)[O-])c3n2)cc1 the results were GCN5L2 inh -9%, HP1b binding inh inconclusive, PLK1 PBD block -25%, JMJD2A Tudor inh inconclusive, BAZ2B block 56µM* and PI5P4K alpha inh -20.
Screening CN1CCCN(C2C3CC4CC(C3)CC2C4)CC1 (centres undefined) returned GCN5L2 inh 0%, HP1b binding inh inconclusive, PLK1 PBD block 2%, JMJD2A Tudor inh 1µM*, BAZ2B block inconclusive and PI5P4K alpha inh 9.
COc1cc(C(=S)N2CCN(c3ccccc3Cl)CC2)cc(O)c1O was read as GCN5L2 inh -23%, HP1b binding inh 11µM*, PLK1 PBD block 17µM*, JMJD2A Tudor inh 32µM*, BAZ2B block 50µM* and PI5P4K alpha inh -58*.
For Nc1c(C(=O)OCC(=O)Nc2cccc([N+](=O)[O-])c2)[nH]c(=O)[nH]c1=O the results were GCN5L2 inh -11%, HP1b binding inh 13%, PLK1 PBD block -14%, JMJD2A Tudor inh 79µM* and PI5P4K alpha inh inconclusive.
Screening Cc1cc2ccccn2c1C(=S)NC(=O)c1ccccc1 returned GCN5L2 inh -1%, HP1b binding inh inconclusive, PLK1 PBD block -13%, JMJD2A Tudor inh 50µM*, BAZ2B block 14µM* and PI5P4K alpha inh 5.
CCOc1ncccc1C(=O)Nc1cc(C(F)(F)F)ccc1N1CCOCC1 was read as GCN5L2 inh -8%, HP1b binding inh 21%, PLK1 PBD block -16%, JMJD2A Tudor inh -5%, BAZ2B block 6% and PI5P4K alpha inh 6.
CCCCn1c(/C=C/c2ccco2)nc2ccccc21 was read as GCN5L2 inh -3%, HP1b binding inh 27%, PLK1 PBD block -2%, JMJD2A Tudor inh -21%, BAZ2B block -22% and PI5P4K alpha inh -25.
For COc1cc(NC(=O)c2cccc(Cl)c2)c(OC)cc1NC(=O)CN1CCCCC1 the results were GCN5L2 inh -3%, HP1b binding inh inconclusive, PLK1 PBD block 30µM*, JMJD2A Tudor inh inconclusive, BAZ2B block -1% and PI5P4K alpha inh 0.
`CC(O)CCC(=O)NCCNC(=O)CCC(C)O` (centres undefined) gave GCN5L2 inh -2%, HP1b binding inh -12%, PLK1 PBD block 11µM*, JMJD2A Tudor inh 28µM*, BAZ2B block 8% and PI5P4K alpha inh 1.
`Cn1cccc1Cc1nnc(SCC(=O)Nc2ccccc2)n1-c1ccc(F)cc1` gave GCN5L2 inh -1%, HP1b binding inh 36%, PLK1 PBD block inconclusive, JMJD2A Tudor inh inconclusive, BAZ2B block inconclusive and PI5P4K alpha inh -18.
For Cc1cccc(/N=C/C2=C(O)CC(C)(C)CC2=O)n1 the results were GCN5L2 inh -7%, HP1b binding inh 25%, PLK1 PBD block 0%, JMJD2A Tudor inh -2%, BAZ2B block 1% and PI5P4K alpha inh 3.
Screening CCOc1cc(/C=C2\CN(CC)C/C(=C\c3ccc(O)c(OCC)c3)C2=O)ccc1O returned GCN5L2 inh -1%, HP1b binding inh -20%[57 µM], PLK1 PBD block -8%, JMJD2A Tudor inh 56µM*, BAZ2B block 50µM* and PI5P4K alpha inh -24.
Screening COn1c(=S)[nH]c2ccccc2c1=O returned GCN5L2 inh -6%, HP1b binding inh 12%, PLK1 PBD block -11%, JMJD2A Tudor inh 89µM* and BAZ2B block -9%.
`CCOc1ccc(S(=O)(=O)N2CCC(C(=O)NCc3ccccn3)CC2)cc1C` gave GCN5L2 inh 2%, HP1b binding inh 15%, PLK1 PBD block -13%, JMJD2A Tudor inh 0%, BAZ2B block 8% and PI5P4K alpha inh -3.
For O=C1NCCCC1C(=O)N/N=C/c1ccc([N+](=O)[O-])cc1 (centres undefined) the results were GCN5L2 inh -13%, HP1b binding inh 53%, PLK1 PBD block 2%, JMJD2A Tudor inh -3%, BAZ2B block 1% and PI5P4K alpha inh 7.
For Cc1ccccc1C(=O)OC1OC(=O)C(Cl)=C1Nc1ccc(C(=O)O)cc1 (centres undefined) the results were GCN5L2 inh -19%, HP1b binding inh inconclusive, PLK1 PBD block 3.8µM*, JMJD2A Tudor inh 14µM*, BAZ2B block 1% and PI5P4K alpha inh -29.
CN(C)c1ccc(NC(=O)CN2CCC(N3CCCCC3)CC2)cc1 was read as GCN5L2 inh 3%, HP1b binding inh inconclusive, PLK1 PBD block -8%, JMJD2A Tudor inh inconclusive, BAZ2B block 45µM* and PI5P4K alpha inh -1.
Cc1ccc(C)c(N2CCN(C(=O)c3ccc(N4CCOCC4)c([N+](=O)[O-])c3)CC2)c1 was read as GCN5L2 inh -9%, HP1b binding inh 45µM*, PLK1 PBD block -14%, JMJD2A Tudor inh 56µM*, BAZ2B block inconclusive and PI5P4K alpha inh 1.
Screening COc1ccc(/C=N/Nc2ncc(-c3ccccc3)cn2)c(OC)c1 returned GCN5L2 inh -4%, HP1b binding inh 10%, PLK1 PBD block -12%, JMJD2A Tudor inh inconclusive and BAZ2B block -5%.
Screening O=C(c1ccco1)N1CCCN(C(=O)c2ccco2)CC1 returned GCN5L2 inh -28%, HP1b binding inh -20%, PLK1 PBD block 19µM*, JMJD2A Tudor inh inconclusive and BAZ2B block 2%.
For CC1(C)C2CCC(C2)C1(C)NC(=O)CN1CCCC1 (centres undefined) the results were GCN5L2 inh 3%, HP1b binding inh -35%, PLK1 PBD block -19%, JMJD2A Tudor inh 28µM*, BAZ2B block inconclusive and PI5P4K alpha inh 8.
CCN(CC)c1ccc(C(=O)NNC(=O)CCNC(=O)c2ccccc2)cc1 was read as GCN5L2 inh -9%, HP1b binding inh 32%, PLK1 PBD block -4%, JMJD2A Tudor inh -8%, BAZ2B block 11% and PI5P4K alpha inh 4.
For COCCn1nnnc1C(c1cccs1)N1CCCC(C)C1 (centres undefined) the results were GCN5L2 inh 4%, HP1b binding inh 49%, PLK1 PBD block -9%, JMJD2A Tudor inh -8%, BAZ2B block -16% and PI5P4K alpha inh 2.
`O=S(=O)(c1ccc2nc(Nc3ccccc3)ccc2c1)N1CCCCC1` gave GCN5L2 inh -2%, HP1b binding inh 24%, PLK1 PBD block -21%, JMJD2A Tudor inh 28µM*, BAZ2B block 40µM* and PI5P4K alpha inh -12.
For COc1ccccc1-c1cc(-c2ccccc2)nc(SC(C(N)=O)c2ccccc2)c1C#N (centres undefined) the results were GCN5L2 inh -4%, HP1b binding inh 38%, PLK1 PBD block -9%, JMJD2A Tudor inh -13%, BAZ2B block 79µM* and PI5P4K alpha inh -2.
`Cc1ccc(C)c(NC(=O)c2ccc3ccccc3n2)c1` gave GCN5L2 inh -5%[0.501 µM], HP1b binding inh 22%, PLK1 PBD block -2%, JMJD2A Tudor inh -6%, BAZ2B block 6% and PI5P4K alpha inh 1.
